Source: the supplement of paper PMC10849652
Of roughly 7,900 targets only a part is listed; those with a hit were picked by preference. About 0.6% of all pairs of compound and target were hits.

What was measured:
Assay in all cases: log2 fold change, soluble protein after heating vs DMSO (PISA); higher = thermal stabilisation; K562 cells, 10 uM, 30 min; active = over 0.2 and 3.5 SD of the protein, either way, in both replicates (recomputed)
IRAK-1-4 Inhibitor I = compound: C1COCCN1CCN2C3=CC=CC=C3N=C2NC(=O)C4=CC(=CC=C4)[N+](=O)[O-] [IRAK-1-4 Inhibitor I]
How it was run: (§1)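 K562 cells at 2×10^6 cells/mL were treated with 10 μM compound for 30 min. Aliquots were heated for 3 min across 48°C-58°C, pooled, and extracted in PBS with 0.5% NP-40 at 4°C; soluble protein was the supernatant after 21,000xg for 90 min. Soluble protein was quantified by TMTpro 16plex LC-MS/MS with channel sums equalised, and reported as log2 fold change in thermal stability against DMSO controls, with values from duplicates.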

ibrutinib = compound: C=CC(=O)N1CCC[C@@H](n2nc(-c3ccc(Oc4ccccc4)cc3)c3c(N)ncnc32)C1 [ibrutinib]
How it was run: as §1

[1] = compound: CC(=O)c1cnc2ccc(-c3cc(Cl)c(O)c(Cl)c3)nc2c1N[C@H]1CC[C@H](CN(C)C)CC1
How it was run: as §1

ralimetinib = compound: CC(C)(C)Cn1c(N)nc2ccc(-c3[nH]c(C(C)(C)C)nc3-c3ccc(F)cc3)nc21 [ralimetinib]
How it was run: as §1

[2] = compound: CC(C)(O)CC(=O)NCCn1ccc2ncnc(Nc3ccc(Oc4cccc(C(F)(F)F)c4)c(Cl)c3)c21
How it was run: as §1

[3] = compound: CC(C)C1=C2N=C(C=C(N2N=C1)NCC3=CC=CC=C3)NCCCCCCN
How it was run: as §1

[4] = compound: CC(C)C[C@@H](C=O)NC(=O)[C@H](CC(C)C)NC(=O)[C@H](CC(C)C)NC(=O)OCc1ccccc1
How it was run: as §1

pinometostat = compound: CC(C)N(C[C@H]1O[C@@H](n2cnc3c(N)ncnc32)[C@H](O)[C@@H]1O)[C@H]1C[C@@H](CCc2nc3cc(C(C)(C)C)ccc3[nH]2)C1 [pinometostat]
How it was run: as §1

[5] = compound: CC1=C(C(CC(=O)N1)C2=CC=C(C=C2)C(F)(F)F)C(=O)NC3=C(C=C4C(=C3)C=NN4)F
How it was run: as §1

[6] = compound: CC1=C(C2=C(C=C1)C(=O)C3=CC=CC=C3N2CCCN)C
How it was run: as §1

Measured: log2 fold change

CTSA (UniProt P10619)
inactive: IRAK-1-4 Inhibitor I -0.006 | ibrutinib 0.017 | [1] 0.038 | ralimetinib -0.027 | [2] 0.027 | [3] -0.204 | [4] -0.017 | pinometostat 0.014 | [5] 0.014 | [6] -0.058

DOHH (UniProt Q9BU89)
inactive: IRAK-1-4 Inhibitor I 0.127 | ibrutinib 0.137 | [1] 0.103 | ralimetinib 0.004 | [2] 0.244 | [3] 0.045 | [4] -0.106 | pinometostat 0.011 | [5] 0.02 | [6] 0.189

DPP8 (UniProt Q6V1X1)
inactive: IRAK-1-4 Inhibitor I 0.002 | ibrutinib -0.001 | [1] -0.035 | ralimetinib -0.046 | [2] -0.005 | [3] 0.059 | [4] 0.015 | pinometostat -0.018 | [5] 0.004 | [6] 0.12

FAM50A (UniProt Q14320)
Chain of UniProt Q14320 (Q14320 whole entry, looked up): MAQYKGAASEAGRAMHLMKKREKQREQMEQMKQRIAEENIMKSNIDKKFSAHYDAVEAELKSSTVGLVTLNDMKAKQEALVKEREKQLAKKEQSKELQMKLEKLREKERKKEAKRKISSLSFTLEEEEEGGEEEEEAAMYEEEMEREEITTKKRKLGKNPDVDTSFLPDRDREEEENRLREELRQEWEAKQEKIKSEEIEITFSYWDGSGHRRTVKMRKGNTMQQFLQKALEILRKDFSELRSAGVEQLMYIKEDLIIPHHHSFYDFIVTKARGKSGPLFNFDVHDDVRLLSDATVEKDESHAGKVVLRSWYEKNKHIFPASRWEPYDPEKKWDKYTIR
inactive: IRAK-1-4 Inhibitor I -0.014 | ibrutinib -0.011 | [1] -0.01 | ralimetinib -0.029 | [2] -0.027 | [3] 0 | [4] 0.043 | pinometostat -0.016 | [5] -0.026 | [6] 0.053

EEF1D isoform 2 (UniProt P29692)
inactive: IRAK-1-4 Inhibitor I -0.038 | ibrutinib -0.039 | [1] 0.012 | ralimetinib 0.026 | [2] -0.006 | [3] -0.051 | [4] 0.029 | pinometostat 0.065 | [5] 0.002 | [6] 0.039

DDB1 (UniProt Q16531)
inactive: IRAK-1-4 Inhibitor I 0.038 | ibrutinib 0.026 | [1] 0.002 | ralimetinib -0.053 | [2] -0.008 | [3] 0.071 | [4] -0.017 | pinometostat -0.03 | [5] 0.022 | [6] -0.001

DCTPP1 (UniProt Q9H773)
Chain of UniProt Q9H773 (Q9H773 whole entry, looked up): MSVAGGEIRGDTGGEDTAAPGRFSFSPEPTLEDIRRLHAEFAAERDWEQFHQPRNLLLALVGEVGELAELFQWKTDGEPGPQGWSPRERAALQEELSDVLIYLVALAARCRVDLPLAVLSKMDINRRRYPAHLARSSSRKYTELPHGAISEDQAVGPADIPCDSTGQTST
inactive: IRAK-1-4 Inhibitor I 0.017 | ibrutinib 0.011 | [1] 0.03 | ralimetinib 0.062 | [2] -0.039 | [3] 0.075 | [4] -0.105 | pinometostat -0.067 | [5] 0.061 | [6] 0.165

EXOC7 (UniProt Q9UPT5)
inactive: IRAK-1-4 Inhibitor I -0.047 | ibrutinib -0.029 | [1] 0.002 | ralimetinib 0.049 | [2] -0.109 | [3] -0.276 | [4] 0.044 | pinometostat 0.043 | [5] 0.041 | [6] 0.045

ESYT1 isoform 2 (UniProt Q9BSJ8)
active: [3] -0.321
inactive: IRAK-1-4 Inhibitor I -0.126 | ibrutinib -0.046 | [1] -0.048 | ralimetinib 0 | [2] -0.075 | [4] 0.053 | pinometostat 0.152 | [5] -0.018 | [6] 0.031

EIF3J (UniProt O75822)
Chain of UniProt O75822 (O75822 whole entry, looked up): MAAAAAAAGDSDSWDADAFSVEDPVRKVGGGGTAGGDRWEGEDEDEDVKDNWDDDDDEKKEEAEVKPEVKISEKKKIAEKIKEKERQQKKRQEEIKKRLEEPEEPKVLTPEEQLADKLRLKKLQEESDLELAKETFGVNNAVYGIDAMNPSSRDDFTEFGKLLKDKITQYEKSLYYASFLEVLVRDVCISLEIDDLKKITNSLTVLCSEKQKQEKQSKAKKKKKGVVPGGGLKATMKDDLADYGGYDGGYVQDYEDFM
inactive: IRAK-1-4 Inhibitor I 0.118 | ibrutinib -0.031 | [1] 0.035 | ralimetinib 0.093 | [2] -0.031 | [3] -0.007 | [4] -0.079 | pinometostat -0.007 | [5] -0.019 | [6] -0.025

ERCC6 (UniProt Q03468)
inactive: IRAK-1-4 Inhibitor I 0.05 | ibrutinib -0.079 | [1] 0.11 | ralimetinib 0.05 | [2] -0.094 | [3] -0.015 | [4] 0.018 | pinometostat -0.078 | [5] 0.157 | [6] -0.041

FAM83D (UniProt Q9H4H8)
inactive: IRAK-1-4 Inhibitor I 0 | ibrutinib -0.094 | [1] 0.022 | ralimetinib 0.145 | [2] -0.035 | [3] -0.232 | [4] -0.062 | pinometostat 0.041 | [5] -0.049 | [6] 0.1

FAAP100 (UniProt Q0VG06)
Chain of UniProt Q0VG06 (Q0VG06 whole entry, looked up): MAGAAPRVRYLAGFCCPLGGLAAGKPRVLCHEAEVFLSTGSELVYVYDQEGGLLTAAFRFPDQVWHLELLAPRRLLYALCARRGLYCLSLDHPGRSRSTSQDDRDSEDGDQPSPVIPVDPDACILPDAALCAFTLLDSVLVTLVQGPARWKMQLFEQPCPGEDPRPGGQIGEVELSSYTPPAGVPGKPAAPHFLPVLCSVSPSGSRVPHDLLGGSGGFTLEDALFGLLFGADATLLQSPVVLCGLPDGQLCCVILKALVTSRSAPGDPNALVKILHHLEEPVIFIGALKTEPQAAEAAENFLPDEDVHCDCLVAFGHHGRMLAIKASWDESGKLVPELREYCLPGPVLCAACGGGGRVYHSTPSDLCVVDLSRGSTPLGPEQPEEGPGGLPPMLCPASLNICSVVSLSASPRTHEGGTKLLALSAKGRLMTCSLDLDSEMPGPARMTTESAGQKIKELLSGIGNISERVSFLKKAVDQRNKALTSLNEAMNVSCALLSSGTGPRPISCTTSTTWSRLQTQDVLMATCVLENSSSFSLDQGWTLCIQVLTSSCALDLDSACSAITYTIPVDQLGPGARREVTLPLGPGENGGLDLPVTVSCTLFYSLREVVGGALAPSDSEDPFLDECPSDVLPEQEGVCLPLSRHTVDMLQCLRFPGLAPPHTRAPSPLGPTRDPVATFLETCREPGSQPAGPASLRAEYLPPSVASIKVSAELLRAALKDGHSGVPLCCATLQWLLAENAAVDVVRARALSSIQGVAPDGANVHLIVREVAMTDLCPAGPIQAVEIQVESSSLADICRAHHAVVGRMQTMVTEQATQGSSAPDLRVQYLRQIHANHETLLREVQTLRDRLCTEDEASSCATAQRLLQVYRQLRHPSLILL
inactive: IRAK-1-4 Inhibitor I 0.026 | ibrutinib -0.247 | [1] -0.025 | ralimetinib -0.065 | [2] -0.085 | [3] -0.043 | [4] -0.05 | pinometostat 0.013 | [5] -0.097 | [6] 0.055

EFL1 (UniProt Q7Z2Z2)
Chain of UniProt Q7Z2Z2 (Q7Z2Z2 whole entry, looked up): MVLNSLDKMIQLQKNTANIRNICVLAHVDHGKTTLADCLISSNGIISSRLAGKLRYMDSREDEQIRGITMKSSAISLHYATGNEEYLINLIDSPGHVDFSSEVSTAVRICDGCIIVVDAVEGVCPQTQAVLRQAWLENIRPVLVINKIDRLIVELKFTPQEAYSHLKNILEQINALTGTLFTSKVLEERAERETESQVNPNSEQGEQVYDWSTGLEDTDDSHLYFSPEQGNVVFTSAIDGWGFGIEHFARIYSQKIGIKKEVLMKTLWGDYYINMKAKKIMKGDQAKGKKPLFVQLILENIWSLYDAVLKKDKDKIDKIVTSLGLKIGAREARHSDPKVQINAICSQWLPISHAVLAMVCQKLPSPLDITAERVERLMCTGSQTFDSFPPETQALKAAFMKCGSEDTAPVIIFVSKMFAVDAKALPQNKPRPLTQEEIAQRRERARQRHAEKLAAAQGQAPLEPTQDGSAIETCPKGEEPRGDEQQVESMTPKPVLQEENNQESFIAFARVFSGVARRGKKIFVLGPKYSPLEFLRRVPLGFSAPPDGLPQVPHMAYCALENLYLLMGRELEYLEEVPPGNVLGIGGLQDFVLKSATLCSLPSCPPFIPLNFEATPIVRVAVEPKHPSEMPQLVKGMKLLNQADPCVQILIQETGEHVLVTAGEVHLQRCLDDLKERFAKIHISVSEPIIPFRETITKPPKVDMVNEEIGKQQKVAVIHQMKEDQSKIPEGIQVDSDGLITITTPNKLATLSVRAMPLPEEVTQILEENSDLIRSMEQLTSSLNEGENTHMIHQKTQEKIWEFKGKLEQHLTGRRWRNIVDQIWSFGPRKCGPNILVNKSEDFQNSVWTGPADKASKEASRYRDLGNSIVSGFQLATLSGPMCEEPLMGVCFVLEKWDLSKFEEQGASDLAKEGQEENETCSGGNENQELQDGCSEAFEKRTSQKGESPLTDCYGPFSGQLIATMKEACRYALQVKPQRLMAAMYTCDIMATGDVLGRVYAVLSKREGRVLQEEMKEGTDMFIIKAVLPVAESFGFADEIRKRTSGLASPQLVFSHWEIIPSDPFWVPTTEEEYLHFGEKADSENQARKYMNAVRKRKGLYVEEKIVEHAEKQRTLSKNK
inactive: IRAK-1-4 Inhibitor I 0.016 | ibrutinib -0.019 | [1] -0.039 | ralimetinib -0.004 | [2] -0.069 | [3] -0.103 | [4] 0.03 | pinometostat 0.005 | [5] -0.009 | [6] -0.058

DCUN1D1 (UniProt Q96GG9)
inactive: IRAK-1-4 Inhibitor I 0.031 | ibrutinib 0.016 | [1] -0.06 | ralimetinib -0.047 | [2] -0.002 | [3] -0.061 | [4] -0.022 | pinometostat -0.035 | [5] 0.014 | [6] 0.018

CTNNB1 (UniProt P35222)
Chain of UniProt P35222 (P35222 whole entry, looked up): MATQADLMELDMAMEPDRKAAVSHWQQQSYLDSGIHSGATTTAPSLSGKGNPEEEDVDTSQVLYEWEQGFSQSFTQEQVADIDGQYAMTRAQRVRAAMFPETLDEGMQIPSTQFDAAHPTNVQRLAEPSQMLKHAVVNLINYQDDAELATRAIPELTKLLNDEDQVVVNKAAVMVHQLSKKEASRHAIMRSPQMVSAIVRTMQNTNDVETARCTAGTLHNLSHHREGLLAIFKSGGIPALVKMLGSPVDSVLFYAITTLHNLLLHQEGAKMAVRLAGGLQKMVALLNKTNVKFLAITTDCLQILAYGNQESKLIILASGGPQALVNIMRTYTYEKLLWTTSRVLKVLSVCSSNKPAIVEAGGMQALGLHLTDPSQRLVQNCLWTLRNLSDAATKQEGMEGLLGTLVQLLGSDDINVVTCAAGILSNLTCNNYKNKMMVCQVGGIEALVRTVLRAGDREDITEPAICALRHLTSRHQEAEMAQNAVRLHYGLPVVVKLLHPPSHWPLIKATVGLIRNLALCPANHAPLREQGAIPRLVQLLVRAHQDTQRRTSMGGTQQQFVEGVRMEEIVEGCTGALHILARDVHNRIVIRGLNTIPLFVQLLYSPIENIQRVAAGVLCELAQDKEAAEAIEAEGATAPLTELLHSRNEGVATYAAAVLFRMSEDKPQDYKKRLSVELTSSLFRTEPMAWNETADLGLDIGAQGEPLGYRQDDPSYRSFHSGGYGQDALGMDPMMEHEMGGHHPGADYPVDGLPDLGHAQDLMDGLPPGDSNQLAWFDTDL
inactive: IRAK-1-4 Inhibitor I -0.028 | ibrutinib -0.116 | [1] 0.263 | ralimetinib -0.045 | [2] -0.056 | [3] -0.007 | [4] 0.081 | pinometostat -0.021 | [5] -0.057 | [6] 0.003

ERLIN1 (UniProt O75477)
Chain of UniProt O75477 (O75477 whole entry, looked up): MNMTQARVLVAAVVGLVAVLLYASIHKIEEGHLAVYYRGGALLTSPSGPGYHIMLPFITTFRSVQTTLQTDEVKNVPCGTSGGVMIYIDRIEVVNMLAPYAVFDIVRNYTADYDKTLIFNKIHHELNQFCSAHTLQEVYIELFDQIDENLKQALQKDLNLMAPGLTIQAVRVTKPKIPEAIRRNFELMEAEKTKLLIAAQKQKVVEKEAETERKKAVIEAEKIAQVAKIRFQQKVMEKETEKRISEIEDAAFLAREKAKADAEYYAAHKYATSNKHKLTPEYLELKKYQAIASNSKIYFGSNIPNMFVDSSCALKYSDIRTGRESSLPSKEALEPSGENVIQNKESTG
active: [3] -0.269
inactive: IRAK-1-4 Inhibitor I -0.073 | ibrutinib -0.06 | [1] 0.105 | ralimetinib 0.054 | [2] -0.018 | [4] -0.007 | pinometostat 0.098 | [5] 0.012 | [6] 0.068

CUEDC2 (UniProt Q9H467)
Chain of UniProt Q9H467 (Q9H467 whole entry, looked up): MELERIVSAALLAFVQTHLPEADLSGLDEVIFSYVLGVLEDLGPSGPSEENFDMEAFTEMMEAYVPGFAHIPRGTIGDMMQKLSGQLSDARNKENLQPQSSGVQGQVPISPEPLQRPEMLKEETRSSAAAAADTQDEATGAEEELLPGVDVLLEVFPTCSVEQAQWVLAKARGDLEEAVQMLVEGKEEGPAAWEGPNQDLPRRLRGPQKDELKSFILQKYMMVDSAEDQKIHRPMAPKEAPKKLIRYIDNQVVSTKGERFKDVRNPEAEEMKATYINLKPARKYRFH
inactive: IRAK-1-4 Inhibitor I 0.035 | ibrutinib -0.011 | [1] 0.003 | ralimetinib -0.026 | [2] -0.056 | [3] -0.003 | [4] 0.198 | pinometostat -0.001 | [5] -0.015 | [6] -0.159

CTSH (UniProt P09668)
Chain of UniProt P09668 (P09668 whole entry, looked up): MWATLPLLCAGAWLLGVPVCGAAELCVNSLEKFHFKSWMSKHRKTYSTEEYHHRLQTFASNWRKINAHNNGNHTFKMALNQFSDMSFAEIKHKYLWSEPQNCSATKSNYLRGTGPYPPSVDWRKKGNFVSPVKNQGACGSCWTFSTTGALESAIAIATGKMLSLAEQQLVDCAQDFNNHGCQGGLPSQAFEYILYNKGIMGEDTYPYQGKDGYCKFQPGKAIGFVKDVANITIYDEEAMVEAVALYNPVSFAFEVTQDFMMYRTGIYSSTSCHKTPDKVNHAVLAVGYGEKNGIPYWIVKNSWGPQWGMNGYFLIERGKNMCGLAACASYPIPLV
inactive: IRAK-1-4 Inhibitor I 0.009 | ibrutinib 0.034 | [1] 0.005 | ralimetinib 0.104 | [2] 0.005 | [3] -0.142 | [4] -0.016 | pinometostat -0.06 | [5] 0.009 | [6] -0.043

ESS2 (UniProt Q96DF8)
inactive: IRAK-1-4 Inhibitor I 0.032 | ibrutinib 0.025 | [1] 0.031 | ralimetinib -0.009 | [2] 0.013 | [3] 0.002 | [4] 0.136 | pinometostat 0.056 | [5] 0.099 | [6] -0.021

CWC27 (UniProt Q6UX04)
inactive: IRAK-1-4 Inhibitor I -0.045 | ibrutinib -0.111 | [1] -0.133 | ralimetinib 0.048 | [2] -0.08 | [3] 0.018 | [4] -0.007 | pinometostat -0.023 | [5] -0.045 | [6] 0.199

DYRK1A isoform 2 (UniProt Q13627)
inactive: IRAK-1-4 Inhibitor I -0.001 | ibrutinib -0.009 | ralimetinib -0.046 | [2] -0.042 | [3] -0.254 | [4] 0.064 | pinometostat 0.055 | [5] -0.014 | [6] 0.144
active: [1] -0.358

DIP2A (UniProt Q14689)
inactive: IRAK-1-4 Inhibitor I -0.036 | ibrutinib 0.053 | [1] -0.06 | ralimetinib 0.102 | [2] 0.003 | [3] -0.023 | [4] 0.118 | pinometostat 0.064 | [5] 0.084 | [6] 0.018

DIAPH1 (UniProt O60610)
active: [3] -0.373
inactive: IRAK-1-4 Inhibitor I -0.128 | ibrutinib -0.061 | [1] 0.072 | ralimetinib 0.168 | [2] 0 | [4] 0.07 | pinometostat 0.213 | [5] -0.017 | [6] -0.08

FAM160B1 (UniProt Q5W0V3)
inactive: IRAK-1-4 Inhibitor I 0.019 | ibrutinib 0.012 | [1] 0.03 | ralimetinib 0.005 | [2] -0.05 | [4] 0.019 | pinometostat -0.019 | [5] -0.036 | [6] -0.051
active: [3] -0.285

CYFIP1 (UniProt Q7L576)
inactive: IRAK-1-4 Inhibitor I -0.001 | ibrutinib -0.019 | [1] -0.07 | ralimetinib -0.013 | [2] -0.056 | [3] -0.042 | [4] -0.013 | pinometostat 0.001 | [5] 0.009 | [6] 0.026

EXOC6 (UniProt Q8TAG9)
inactive: IRAK-1-4 Inhibitor I -0.046 | ibrutinib -0.007 | [1] -0.014 | ralimetinib 0.102 | [2] -0.084 | [4] 0.042 | pinometostat 0.056 | [5] 0.158 | [6] 0.032
active: [3] -0.397

DAG1 (UniProt Q14118)
inactive: IRAK-1-4 Inhibitor I -0.019 | ibrutinib -0.024 | [1] -0.029 | ralimetinib -0.076 | [2] 0.003 | [3] 0.169 | [4] 0.008 | pinometostat 0.04 | [5] -0.008 | [6] 0.067

FAM3A (UniProt P98173)
Chain of UniProt P98173 (P98173 whole entry, looked up): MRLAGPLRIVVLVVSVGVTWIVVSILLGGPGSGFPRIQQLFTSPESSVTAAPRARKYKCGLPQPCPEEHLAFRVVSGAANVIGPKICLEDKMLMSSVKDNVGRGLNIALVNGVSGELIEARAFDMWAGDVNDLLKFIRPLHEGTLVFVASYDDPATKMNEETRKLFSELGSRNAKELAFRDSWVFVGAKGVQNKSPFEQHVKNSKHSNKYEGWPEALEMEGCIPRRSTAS
inactive: IRAK-1-4 Inhibitor I -0.028 | ibrutinib -0.011 | [1] 0.028 | ralimetinib 0.023 | [2] -0.028 | [3] -0.07 | [4] 0.047 | pinometostat 0.007 | [5] 0.018 | [6] 0.088

EXOC2 (UniProt Q96KP1)
active: [3] -0.43
inactive: IRAK-1-4 Inhibitor I -0.092 | ibrutinib -0.018 | [1] -0.048 | ralimetinib 0.08 | [2] -0.052 | [4] 0.027 | pinometostat 0.172 | [5] -0.216 | [6] 0.007
